Laboratory results as given in PubChem BioAssay (NCI).
The panel holds about 83,000 compounds, 20% with a hit somewhere; the sample as a whole holds those more often.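 Plates (96-well) were seeded with cells, treated with compound at one concentration, and incubated for 48 hours before percent growth was determined.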 The source made the active and inactive calls. The calls were made as follows: active = growth percent below 10; inactive = the rest.

Tested on: HOP-62 NSCLC
Assay: NCI-60 one-dose screen, 48 h (100 = growth as untreated, 0 = no growth, -100 = all killed)
Details: 10 µM unless noted

Q: With `COc1cc2c3c(c1)nc(C)n3CCC2` as the molecule, how does the growth read?
A: 90.7% (inactive)

Q: `Cc1sc2c(c1C)c(=O)nc1c(-c3nc4ccccc4s3)n[nH]n12` was tested. Which growth did it give?
A: 90.1% (inactive)

Q: With `COc1cc2c(cc1OCCCCCN1CCN(c3ncnc4ccccc34)CC1)N=CC1CCCN1C2=O` (centres undefined) as the molecule, how does the growth read?
A: -22.4% (active)

Q: `COc1cc2c(cc1OCCCCN1CCN(CC(=O)Nc3ccc(Cl)cc3C(=O)c3ccccc3Cl)CC1)N=CC1CCCN1C2=O` (centres undefined) was tested. Which growth did it give?
A: -88.8% (active)

Q: Which growth does the source give for `CCOC(=O)C1=C(C)NC(=O)NC1c1cc(=O)oc2ccc(C)cc12` (centres undefined) here?
A: 105% (inactive)

Q: How did the growth turn out when `COc1ccc2nc3cc(Cl)ccc3c(Nc3ccc(N(C)C)cc3)c2c1` was run?
A: 89.9% (inactive)

Q: With `C[C@@H](C[C@H](CCO)c1cc(C(F)(F)F)cc(C(F)(F)F)c1)c1ccc2ccccc2c1` as the molecule, how does the growth read?
A: 85.6% (inactive)

Q: With `COc1ccc2c(CCCc3ccc(Cl)cc3Cl)c3[n+](cc2c1OC)CCc1cc2c(cc1-3)OCO2` as the molecule, how does the growth read?
A: 13.8% (inactive)

Q: With `COc1cc2c(cc1OCCCCCCN1CCN(c3ncnc4ccccc34)CC1)N=CC1CCCN1C2=O` (centres undefined) as the molecule, how does the growth read?
A: -25.9% (active)

Q: How did the growth turn out when `c1cc[n+](Cc2c3ccccc3cc3c2ccc2ccccc23)cc1` was run?
A: 23.7% (inactive)

Q: For `CC(C)[C@@H]1CC[C@]2(CO2)[C@@H]2C(=O)OCC(C(=O)O)=C[C@H]21`, which growth is on record?
A: 5.26% (active)

Q: With `N#Cc1c(NC(=O)c2cccs2)[n+]([O-])c2ccc(F)cc2[n+]1[O-]` as the molecule, how does the growth read?
A: 68.1% (inactive)

Q: With `CC(CCCC(=O)O)c1ccoc1` (centres undefined) as the molecule, how does the growth read?
A: 101% (inactive)

Q: `CCCCCCCC(=O)SCC/C=C/[C@@H]1CC(=O)NCc2nc(co2)C2=N[C@@](C)(CS2)C(=O)N[C@@H](C(C)C)C(=O)O1` was tested. Which growth did it give?
A: -6.6% (active)
